Test results reported in PubChem BioAssay (NCATS).
Records with an inconclusive call do not appear. Active and inactive are the calls of the source. Calls come from the whole dose curve; as a rule, active = well fitted curve in the direction sought with a large enough effect; inconclusive = small, poorly fitted or top-dose-only effect, or another doubt; inactive = no such curve, though single readings can be large; an effect the other way counts as inactive or inconclusive.

What was measured:
[1] = target: Calcium and integrin-binding protein 1 (Homo sapiens) (UniProt Q99828); assay: Primary qHTS for Identification of Calcium Integrin Binding Protein 1 (CIB1) Competitor (AID 1508620); conditions: CIB1-GST / FITC-alphaIIb peptide fluorescence polarization; series mostly up to 57.7 µM;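 note: GST tagged CIB1 binding a fluorescein labelled alphaIIb integrin peptide tracer; top concentration of the series differs between compounds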
How it was run: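 Fluorescence polarization competition: GST-tagged CIB1 (1 uM final) preincubated with compound 15 min at room temperature, then FITC-labelled alphaIIb peptide (100 nM final) added. After 15 min at room temperature, polarization read at Ex 480/Em 540.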

[2] = Primary qHTS for inhibitors of nuclear receptor binding SET domain protein 2 (NSD2) in an isogenic RCH-ACV NSD2 p.E1099K mutant (9B) (AID 1645876); conditions: RCH-ACV NSD2 E1099K (9B) viability, CellTiter-Glo, 72 h; series mostly up to 44.9 µM; note: nearly all actives have a fitted effect of over 70% in size
[3] = Primary qHTS for inhibitors of nuclear receptor binding SET domain protein 2 (NSD2) in an RCH-ACV wild type WT cells (2C) (AID 1645877); conditions: RCH-ACV (leukaemia line) NSD2 WT (2C) viability, CellTiter-Glo, 72 h; series mostly up to 44.9 µM; note: nearly all actives have a fitted effect of over 70% in size
% is set by controls: 0 for no effect and ±100 for the full control effect.

Calcium and integrin-binding protein 1 (Homo sapiens), sequence (Q99828 whole entry, looked up): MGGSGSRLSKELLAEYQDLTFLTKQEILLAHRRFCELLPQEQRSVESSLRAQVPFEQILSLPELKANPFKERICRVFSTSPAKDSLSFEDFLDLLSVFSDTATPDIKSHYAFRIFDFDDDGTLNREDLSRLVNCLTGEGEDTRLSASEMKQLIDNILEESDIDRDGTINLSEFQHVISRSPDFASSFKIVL

CC(=O)OCC(Cc1ccccc1)NC(=O)C(Cc1ccccc1)NC(=O)c1ccccc1 (centres undefined)
inactive: Potency [1] | Potency [2] | Potency [3]

COc1cc2c(c(OC)c1O)C(c1ccc(O)cc1)C1C(=O)OC3C(COC(=O)C1=C2)OC(CO)(OC1OC(COC(=O)/C=C/c2ccc(OC4OC(C)C(O)C(O)C4O)cc2)C(O)C(O)C1O)C3O (centres undefined)
inactive: Potency [1] | activity change, negative = viability loss [2] -11.1% [at 9.23 µM] | activity change, negative = cell killing [3] -15.9% [at 9.23 µM]

COC(=O)C1=CO[C@@H](O[C@@H]2O[C@H](CO)[C@@H](O)[C@H](O)[C@H]2O)[C@@H]2C(C)CC(=O)[C@]12O (some centres undefined)
inactive: Potency [1] | Potency [2] | Potency [3]

OC[C@@]1(O)CO[C@H](OC[C@H]2O[C@@H](OCCc3ccccc3)[C@H](O)[C@@H](O)[C@@H]2O)[C@@H]1O
inactive: Potency [1] | Potency [2] | Potency [3]

COc1cc(C(=O)OCC2=CCC3C(C(=O)O)=COC(O[C@@H]4O[C@H](CO)[C@@H](O)[C@H](O)[C@H]4O)C23)ccc1O (some centres undefined)
inactive: Potency [1] | Potency [2] | Potency [3]

C[C@@H]1O[C@@H](O[C@H]2[C@H](O)[C@@H](O)[C@H](OC(=O)[C@]34CCC(C)(C)C[C@H]3C3=CCC5[C@@]6(C)CC[C@H](O[C@@H]7O[C@H](C(=O)O)[C@@H](O)[C@H](O)[C@H]7O)C(C)(C)C6CC[C@@]5(C)[C@]3(C)CC4)O[C@@H]2CO)[C@H](O)[C@H](O)[C@H]1O (some centres undefined)
inactive: Potency [1] | activity change, negative = viability loss [2] -5.91% [at 9.23 µM] | activity change, negative = cell killing [3] -1.6% [at 9.23 µM]

CC1=C2C(=O)C=C(CO[C@@H]3O[C@H](CO)[C@@H](O)[C@H](O)[C@H]3O)[C@@H]2[C@H]2OC(=O)[C@H](C)[C@@H]2CC1
inactive: Potency [1] | Potency [2] | Potency [3]

O=C(OC1C=C(CO)C2C(OC3OC(CO)C(O)C(O)C3O)OC=CC12O)c1ccc(O)cc1 (centres undefined)
inactive: Potency [1] | Potency [2] | Potency [3]

C/C=C/C=C/[C@@H]1O[C@](O)([C@H](CC)C(=O)NC/C=C/C=C(\C)[C@@H](OC)[C@@H](C)[C@@H]2O[C@H](/C=C/C=C/C=C(\C)C(=O)c3c(O)ccn(C)c3=O)[C@H](O)[C@@H]2O)[C@H](O)[C@H](O)C1(C)C
inactive: Potency [1] | outcome [2] inactive [at 9.23 µM] | outcome [3] inactive [at 9.23 µM]

CC(=O)OC1C(C)C2C(OC3OC(CO)C(O)C(O)C3O)OC=C(C(=O)O)C2C1OC(=O)c1ccccc1 (centres undefined)
inactive: Potency [1] | Potency [2] | Potency [3]

C[C@@H]1O[C@@H](OC2C(CO)OC(OCC3OC(OC(=O)[C@]45CCC(C)(C)CC4C4=CCC6[C@@]7(C)CC[C@@H](O)[C@](C)(C(=O)O)C7CC[C@@]6(C)[C@]4(C)CC5)C(O)C(O)C3O)C(O)C2O)[C@H](O)[C@H](O)[C@H]1O (some centres undefined)
inactive: Potency [1] | activity change, negative = viability loss [2] 0.361% [at 9.23 µM] | outcome [3] inactive [at 9.23 µM]

CC(C)(O)c1ccc2c(c1)C(=O)C[C@H]1[C@](C)(C(=O)O)CCC[C@]21C
inactive: Potency [1] | Potency [2] | Potency [3]

CC/C=C\[C@H](O)[C@H](O)C1=C(C)C(=O)[C@]2(O1)C(=O)N[C@@](O)(C(=O)c1ccccc1)[C@@H]2O
inactive: Potency [1] | Potency [2] | Potency [3]

C[C@@H]1CC[C@]2(C(=O)O)CC[C@]3(C)C(=CCC4[C@@]5(C)C[C@@H](O)[C@@H](O)C(C)(C)C5CC[C@]43C)C2[C@]1(C)O (some centres undefined)
inactive: Potency [1] | Potency [2] | Potency [3]

COc1ccc(C2(O)c3c(ccc4c3OC(C)(CCC=C(C)C)C=C4)NC(=O)C2OC)cc1 (centres undefined)
inactive: Potency [1] | Potency [2] | Potency [3]

CC1(C)CC[C@]2(C(=O)O[C@@H]3O[C@H](CO[C@@H]4O[C@H](CO)[C@@H](O)[C@H](O)[C@H]4O)[C@@H](O)[C@H](O[C@@H]4O[C@H](CO)[C@@H](O)[C@H](O)[C@H]4O)[C@H]3O)[C@H](O)C[C@]3(C)C(=CCC4[C@@]5(C)CC[C@H](O[C@@H]6OC[C@@H](O)[C@H](O)[C@H]6O)[C@@](C)(C(=O)O)C5CC[C@]43C)[C@@H]2C1 (some centres undefined)
inactive: Potency [1] | activity change, negative = viability loss [2] -2.24% [at 9.23 µM] | activity change, negative = cell killing [3] -1.62% [at 9.23 µM]

C=C(C)[C@@H]1CC[C@]2(C)CC[C@]3(C)C(CCC4[C@@]5(C)CC[C@H](O)C(C)(C)C5CC[C@]43C)C12 (some centres undefined)
inactive: Potency [1] | Potency [2] | Potency [3]

CC1(C)C(=O)N2c3ccccc3C(O)(CC(C(=O)O)n3cnc4ccccc4c3=O)C2N1O (centres undefined)
inactive: Potency [1] | Potency [2] | Potency [3]
